Screens deposited in PubChem BioAssay by The Scripps Research Institute Molecular Screening Center.
A selection: hits, their analogues and other compounds. The true share with any hit is near 2.3%.
M1 PAM = positive allosteric modulators of human M1 muscarinic receptor. CHO-K1 hM1, Fluo-8 calcium fluorescence, ACh EC20; 0% = ACh EC20, 100% = maximal ACh. hit rate 0.088% among 360,000. activation, % at 3 µM; in the data active = activation above about 19%, passing the limit was not always enough
Target sequence (P11229 whole entry, looked up): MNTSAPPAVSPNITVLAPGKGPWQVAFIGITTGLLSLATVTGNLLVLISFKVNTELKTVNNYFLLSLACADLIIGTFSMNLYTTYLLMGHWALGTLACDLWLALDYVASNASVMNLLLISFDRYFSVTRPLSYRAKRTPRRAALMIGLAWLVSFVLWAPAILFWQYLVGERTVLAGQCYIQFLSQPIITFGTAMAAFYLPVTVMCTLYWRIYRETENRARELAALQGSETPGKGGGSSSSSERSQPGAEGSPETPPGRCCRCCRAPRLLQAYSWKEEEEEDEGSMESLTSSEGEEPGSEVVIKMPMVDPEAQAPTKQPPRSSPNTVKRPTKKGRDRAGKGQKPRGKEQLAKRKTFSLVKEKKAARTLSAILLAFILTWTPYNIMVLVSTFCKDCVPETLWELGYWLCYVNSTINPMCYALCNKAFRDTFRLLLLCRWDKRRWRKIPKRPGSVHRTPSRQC
M1 ag parental = nonselective activator or artifact in parental CHO-K1 cells; Fluo-8 calcium fluorescence; scaled to maximal ATP response, vehicle zero; activation, % at 3 µM; hit rate 0.48% among 360,000; AID 602248; in the data active = activation above about 15%;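 also: untransfected CHO-K1 host cells lacking M1 receptor as counterscreen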
CHO-K1 Ca PAM = nonselective activator or artifact in parental CHO-K1 calcium assay | hit rate 0.02% among 360,000 | AID 602247 | ATP EC20, Fluo-8 calcium fluorescence; 0% at ATP EC20, 100% at ATP max | activation, % at 3 µM;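 active = activation above the run cutoff, the mean activation of all test compounds plus 3 SD, cut at about 40% in these data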;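 also: peak over basal fluorescence ratio in a 140 s read after ATP addition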
M1 ag = activates human CHRM1 receptor. CHO-K1 hM1, Fluo-8 calcium fluorescence, agonist mode; 0% DMSO, 100% acetylcholine EC100. activation, % at 3 µM. hit rate 0.33% among 360,000. AID 588814;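 active = activation above the run's mean compound activation plus 3 SD, cut at about 16% in these data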;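 also: peak over basal fluorescence ratio within a 140 s kinetic read after compound addition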
CHO-K1 Ca antag = M1 antagonist counterscreen hit in parental CHO-K1 cells | ATP-induced calcium, Fluo-8 fluorescence | inhibition, % at 3 µM | hit rate 0.6% among 360,000 | AID 602250;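 active = inhibition above a per-plate cutoff, the plate's mean sample inhibition plus 3 SD, cut at about 24% in these data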;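 also: 0% = DMSO plus EC80 ATP and 100% = DMSO alone without ATP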
M1 antag = antagonists of human M1 muscarinic receptor. P11229. hit rate 1.3% among 360,000. CHO-K1 hM1, Fluo-8 calcium fluorescence, ACh EC80 antagonist. inhibition, % at 3 µM. AID 588852;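 active = percent inhibition above its own plate's cutoff, namely the mean of that plate's compound wells plus 3 SD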;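 also: peak over basal fluorescence ratio during 140 s after agonist addition; 0% = ACh EC80 plus DMSO and 100% = DMSO alone without agonist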
The depositor's hits bear a star; x = no result given.

SMILES	M1 PAM	M1 ag parental	CHO-K1 Ca PAM	M1 ag	CHO-K1 Ca antag	M1 antag
COc1ccc(C2/C=C\CN(C(=O)Nc3ccc(C(F)(F)F)cc3)CC(=O)N2Cc2ccc(F)cc2)cc1 (stereo unspecified)	-21	8	-13	-3	20	38*
Cn1cccc1/C=C1\Cc2ccccc2C1=O	4	2	23	-7	-14	-7
Cc1cc(=O)n2c3ccccc3n(CC(O)CN3CCN(Cc4ccccc4)CC3)c2c1C#N (stereo unspecified)	-22	3	0	-6	4	45*
C=C(C)CN(CC)C(=O)COc1ccc(S(=O)(=O)Nc2ccc(OC)cc2)cc1	3	8	9	21*	-2	0
Cc1ccc(NC(=O)[C@H](C)NC(=O)C2CCN(C(=O)[C@@H](N)C(C)C)CC2)cc1	8	1	0	-1	-7	0
CCC(C)c1ccc(S(=O)(=O)N2CCN(C(=O)c3ccc(Cl)c(S(=O)(=O)N4CCOCC4)c3)CC2)cc1 (stereo unspecified)	-8	3	-4	-7	-5	16
O=C(Cc1ccc(F)cc1)Nc1nc(-c2ccc(F)cc2)cs1	-30	6	-28	-9	3	35*
Cc1ccccc1-n1c(SCC(=O)N2CCCC2)nnc1-c1ccccn1	22*	0	18	1	-12	-37
COC(=O)c1ccc(NC(=O)C[n+]2ccccc2)cc1	-13	1	9	-10	-5	13
CC(C)(O)C#Cc1ccc(N2C(c3ccsc3)=Cc3ccc(F)cc3C2c2c[nH]c3ccccc23)cc1 (stereo unspecified)	x	0	5	x	-6	x
CCCCC1(COC(=O)CCC(=O)O)C(=O)N(c2ccccc2)N(c2ccccc2)C1=O	1	0	26	-3	-13	-24
COc1ccc(NC(=O)c2cc(C3CCCCN3S(C)(=O)=O)on2)c(C)c1 (stereo unspecified)	13	1	-17	3	28*	-14
CC(=O)c1cnc(Nc2cccc(Cl)c2Cl)s1	10	17*	20	-5	1	-9
Cn1cccc1C1Nc2ccccc2NC2=C1C(=O)CC(C)(C)C2 (stereo unspecified)	-6	3	1	1	21	42*
COc1cc2nc(CN3CCN(S(=O)(=O)c4ccccc4[N+](=O)[O-])CC3)[nH]c(=O)c2cc1OC	2	2	1	-7	-2	-8
C[N+]1(CCCCCCC(=O)/C=N/O)CCCCCC1	0	0	16	-4	1	-2
COc1ccc(-n2c(SCC(=O)Nc3cc(C(=O)O)ccc3C)nc3ccccc3c2=O)cc1Cl	6	6	15	-2	4	-2
C=CC[C@@H](CC(=O)N(CCO)Cc1ccccc1)C(=O)NC[C@@H](OC(=O)[C@@H](CC=C)Cc1ccc(F)cc1)c1ccccc1	-3	0	15	-5	2	14
COc1ccc(-c2nc3ccc(C)cn3c2CC2CCCCC2)cc1OC	4	0	1	-4	-17	-29
CCN(CC)CCCNC(=O)c1cc(-c2ccccc2)c(N2CCCCC2)s1	-25	3	9	-9	-14	55*
Cn1cnc2c1c(=O)n(CC(O)CO)c(=O)n2C (stereo unspecified)	-9	0	2	0	6	29*
Cc1cc(OC(C)C(=O)NC2CCN(Cc3ccccc3)CC2)c2c(C)cc(=O)oc2c1 (stereo unspecified)	-5	0	3	16	-19	9
CN1CCN(c2ccc([N+](=O)[O-])cc2C(=O)c2ccc(Br)cc2)CC1	-24	1	19	-7	-8	21*
COc1ccc(CNC(=O)CCS(=O)(=O)c2ccc3c(c2)NC(=O)CS3)cc1	-4	1	9	-2	-15	14
COC(=O)c1ccc(C2C(C(=O)Nc3ccc(C)cc3C)=C(C)Nc3ncnn32)cc1 (stereo unspecified)	10	0	-7	-6	24*	-12
SMILES	M1 PAM	M1 ag parental	CHO-K1 Ca PAM	M1 ag	CHO-K1 Ca antag	M1 antag
Cc1ccccc1Cn1nc(C)c(NC(=O)c2cc(CC(C)C)on2)c1C	-4	5	8	-5	-6	1
COc1ccc(CCC(=O)OCC(=O)c2ccc(C)cc2)cc1	11	0	21	-10	-12	-14
Cn1ncc(Cl)c1C(=O)NCC1CCCO1 (stereo unspecified)	14	0	5	-1	2	-12
O=C(NC1CC2CCC(C1)N2C(=O)NCc1ccccc1)C1CC1 (stereo unspecified)	-17	0	-7	-6	13	37*
COc1ccc(CNC(=O)CCCn2nc(C)c3c(C)n(-c4ccc(C)cc4)nc3c2=O)cc1	0	-1	4	-6	-21	-8
CC1(C(=O)NC2CCCC2)CCC(=O)N1CCOc1ccccc1 (stereo unspecified)	4	0	3	-2	28*	6
Cc1ccc2c(c1)C(=O)N1[C@H]3c4cc(Cl)ccc4OC[C@@H]3[C@H](c3ccccc3)[C@]1(C)C(=O)N2	-4	0	-4	-2	-8	-3
CCOc1ccc(-n2nnc3c(=O)n(CC(=O)N4CCCc5ccccc54)cnc32)cc1	-32	-1	13	-10	4	74*
O=C(Nc1ccccc1)NC1CCCCCCC1	6	2	5	-3	11	-6
COc1ccc2c(c1)OC[C@H]1[C@H]2N2C(=O)c3cc(OC)ccc3NC(=O)[C@@]2(C)[C@H]1c1ccccc1	-21	0	6	-7	-9	27*
COc1cc(NC(=O)Nc2cccc([N+](=O)[O-])c2)cc(OC)c1	-13	15*	-7	2	10	9
OC[C@@H]1CN(CCN2CCOCC2)C[C@H](n2cnc3c(NC4CCC4)ncnc32)O1	13	1	27	0	-7	-16
COc1ccc(OC)c(-c2c3cc(O)c(=O)cc-3oc3cc(O)c(O)cc23)c1	-19	72*	-8	222*	32*	33*
O=S(=O)(Nc1nc2ccccc2nc1N1CCN(CCO)CC1)c1cc(F)ccc1F	4	0	-7	-2	0	-3
CCN1C(=O)CSc2ccc(C(=O)NCCCN3CCOCC3)cc21	5	0	8	-14	-13	-6
Cc1nnc(NC(=O)C2CSC3(C)CCC(=O)N23)s1 (stereo unspecified)	4	1	17	-2	-3	0
Cc1ccc2c(c1)nnn2C1CCN(S(=O)(=O)c2ccc(C(=O)O)cc2)CC1	3	3	12	-4	-12	5
Cc1ccc(NC(=O)CSCC(=O)N2CCCc3ccccc32)cc1	5	2	-22	-2	8	-17
Cc1cc(-c2nnc(-c3cccc(Cl)c3)o2)no1	13	18*	13	6	2	-9
Cc1cc(C)cc(NC(=S)NCC2CCCO2)c1 (stereo unspecified)	-11	0	-3	-3	6	12*
CCC(C)NC(C(=O)Nc1ccc(Cl)c([N+](=O)[O-])c1)c1ccccc1 (stereo unspecified)	0	1	31	-8	-11	-7
CCCCn1nnnc1C(c1cc2ccccc2o1)N1CCN(C/C=C/c2ccccc2)CC1 (stereo unspecified)	-25	1	4	-5	-8	56*
Cc1cc(C(=O)N2CCN(S(=O)(=O)c3ccc(C)c(C)c3)CC2)no1	-7	0	-25	-4	14	17
